Drawing on ChEMBL document CHEMBL2218924, “A broad activity screen in support of a chemogenomic map for kinase signalling research and drug discovery” (Biochem J, 2013), this text covers residual activity for two molecules.

Test [1] concerns the target T1, Ephrin type-A receptor 3 (Homo sapiens) (UniProt P29320).
T1 sequence (whole entry): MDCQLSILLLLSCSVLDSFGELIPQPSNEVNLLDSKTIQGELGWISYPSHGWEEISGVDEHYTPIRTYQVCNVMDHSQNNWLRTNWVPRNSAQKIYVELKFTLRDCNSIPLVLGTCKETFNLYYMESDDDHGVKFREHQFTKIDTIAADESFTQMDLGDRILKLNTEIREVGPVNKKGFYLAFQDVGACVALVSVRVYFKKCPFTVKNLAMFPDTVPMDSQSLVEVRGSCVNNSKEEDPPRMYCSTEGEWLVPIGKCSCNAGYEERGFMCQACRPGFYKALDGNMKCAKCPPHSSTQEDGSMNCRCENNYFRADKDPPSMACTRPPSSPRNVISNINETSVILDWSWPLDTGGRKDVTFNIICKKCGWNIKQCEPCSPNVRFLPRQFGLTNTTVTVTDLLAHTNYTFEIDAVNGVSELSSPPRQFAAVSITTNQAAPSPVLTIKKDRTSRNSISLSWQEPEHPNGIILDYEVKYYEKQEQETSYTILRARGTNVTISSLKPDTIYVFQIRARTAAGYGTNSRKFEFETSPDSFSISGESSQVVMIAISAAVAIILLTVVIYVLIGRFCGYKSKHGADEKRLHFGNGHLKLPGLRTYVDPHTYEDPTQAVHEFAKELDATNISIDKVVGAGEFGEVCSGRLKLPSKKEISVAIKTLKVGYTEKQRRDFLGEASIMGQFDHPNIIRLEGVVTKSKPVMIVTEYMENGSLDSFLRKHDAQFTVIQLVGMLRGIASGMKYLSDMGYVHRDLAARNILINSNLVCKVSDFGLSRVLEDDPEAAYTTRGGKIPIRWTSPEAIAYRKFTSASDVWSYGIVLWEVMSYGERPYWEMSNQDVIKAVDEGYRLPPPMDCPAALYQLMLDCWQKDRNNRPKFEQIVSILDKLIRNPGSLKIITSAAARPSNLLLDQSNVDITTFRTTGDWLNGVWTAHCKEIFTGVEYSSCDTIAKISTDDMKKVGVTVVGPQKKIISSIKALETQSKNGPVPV
Conditions: at 10 µM; call rule not given here.

In test [2] the target is Ephrin type-A receptor 4 (Homo sapiens) (UniProt P54764). Particulars: at 10 µM.
Chain of Ephrin type-A receptor 4 (Homo sapiens) (P54764 whole entry): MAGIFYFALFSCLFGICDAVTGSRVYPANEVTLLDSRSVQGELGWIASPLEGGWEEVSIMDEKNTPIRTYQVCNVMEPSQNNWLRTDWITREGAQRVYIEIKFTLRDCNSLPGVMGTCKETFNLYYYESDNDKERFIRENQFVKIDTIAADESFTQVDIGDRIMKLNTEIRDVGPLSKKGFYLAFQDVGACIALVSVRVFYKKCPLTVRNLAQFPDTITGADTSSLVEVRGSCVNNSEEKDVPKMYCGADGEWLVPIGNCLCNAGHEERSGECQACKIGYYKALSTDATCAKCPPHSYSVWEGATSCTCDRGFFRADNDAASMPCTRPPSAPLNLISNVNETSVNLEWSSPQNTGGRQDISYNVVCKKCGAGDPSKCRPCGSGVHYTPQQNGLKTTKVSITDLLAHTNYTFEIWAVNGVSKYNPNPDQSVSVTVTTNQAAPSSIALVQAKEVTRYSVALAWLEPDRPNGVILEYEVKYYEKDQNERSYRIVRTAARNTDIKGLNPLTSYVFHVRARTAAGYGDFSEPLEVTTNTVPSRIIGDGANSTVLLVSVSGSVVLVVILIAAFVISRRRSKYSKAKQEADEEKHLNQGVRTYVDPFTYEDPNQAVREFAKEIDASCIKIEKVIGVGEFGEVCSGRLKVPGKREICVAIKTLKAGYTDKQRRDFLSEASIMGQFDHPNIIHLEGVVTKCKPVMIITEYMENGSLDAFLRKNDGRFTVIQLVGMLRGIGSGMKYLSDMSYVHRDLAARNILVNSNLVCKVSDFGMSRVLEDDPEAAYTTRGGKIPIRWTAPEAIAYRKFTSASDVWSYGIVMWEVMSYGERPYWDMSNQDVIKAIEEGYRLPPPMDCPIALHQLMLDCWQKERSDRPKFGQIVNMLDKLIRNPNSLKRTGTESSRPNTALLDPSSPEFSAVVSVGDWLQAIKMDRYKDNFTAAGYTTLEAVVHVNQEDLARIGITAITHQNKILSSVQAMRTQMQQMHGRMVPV
The target of test [3] is Ephrin type-A receptor 5 (Homo sapiens) (UniProt P54756). Conditions: at 10 µM.
Chain of Ephrin type-A receptor 5 (Homo sapiens) (P54756 whole entry): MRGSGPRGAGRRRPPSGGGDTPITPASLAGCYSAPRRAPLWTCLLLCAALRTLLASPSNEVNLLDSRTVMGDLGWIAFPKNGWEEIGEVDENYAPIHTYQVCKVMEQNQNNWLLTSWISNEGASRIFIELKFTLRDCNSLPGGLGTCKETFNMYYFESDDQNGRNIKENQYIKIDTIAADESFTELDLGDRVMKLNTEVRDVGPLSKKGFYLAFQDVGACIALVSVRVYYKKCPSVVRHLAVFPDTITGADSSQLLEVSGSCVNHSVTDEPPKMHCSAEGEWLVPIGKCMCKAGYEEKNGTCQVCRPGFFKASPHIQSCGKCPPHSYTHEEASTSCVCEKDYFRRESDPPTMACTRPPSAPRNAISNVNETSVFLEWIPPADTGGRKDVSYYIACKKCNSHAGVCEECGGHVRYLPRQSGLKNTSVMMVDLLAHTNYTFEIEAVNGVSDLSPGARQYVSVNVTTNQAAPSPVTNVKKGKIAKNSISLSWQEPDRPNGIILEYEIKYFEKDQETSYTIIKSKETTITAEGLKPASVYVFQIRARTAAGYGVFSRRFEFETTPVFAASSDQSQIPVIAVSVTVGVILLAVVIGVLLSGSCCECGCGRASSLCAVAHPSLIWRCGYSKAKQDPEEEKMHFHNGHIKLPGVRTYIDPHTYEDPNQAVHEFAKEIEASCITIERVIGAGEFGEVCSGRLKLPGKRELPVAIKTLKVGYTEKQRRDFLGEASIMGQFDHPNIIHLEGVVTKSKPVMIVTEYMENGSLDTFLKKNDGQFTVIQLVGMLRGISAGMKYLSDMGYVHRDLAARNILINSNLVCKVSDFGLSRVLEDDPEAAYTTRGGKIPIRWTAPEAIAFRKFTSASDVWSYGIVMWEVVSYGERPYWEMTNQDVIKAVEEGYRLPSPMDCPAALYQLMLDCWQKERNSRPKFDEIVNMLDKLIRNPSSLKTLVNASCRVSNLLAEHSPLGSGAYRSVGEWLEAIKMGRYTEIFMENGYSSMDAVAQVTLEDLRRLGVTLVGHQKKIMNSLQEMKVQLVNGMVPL
Test [4] concerns the target Ephrin type-A receptor 7 (Homo sapiens) (UniProt Q15375). Conditions: at 1 µM.
Test [5] has the same target. Particulars: at 10 µM.
Test [6] deals with T2, Ephrin type-A receptor 8 (Homo sapiens) (UniProt P29322).
T2 sequence (whole entry): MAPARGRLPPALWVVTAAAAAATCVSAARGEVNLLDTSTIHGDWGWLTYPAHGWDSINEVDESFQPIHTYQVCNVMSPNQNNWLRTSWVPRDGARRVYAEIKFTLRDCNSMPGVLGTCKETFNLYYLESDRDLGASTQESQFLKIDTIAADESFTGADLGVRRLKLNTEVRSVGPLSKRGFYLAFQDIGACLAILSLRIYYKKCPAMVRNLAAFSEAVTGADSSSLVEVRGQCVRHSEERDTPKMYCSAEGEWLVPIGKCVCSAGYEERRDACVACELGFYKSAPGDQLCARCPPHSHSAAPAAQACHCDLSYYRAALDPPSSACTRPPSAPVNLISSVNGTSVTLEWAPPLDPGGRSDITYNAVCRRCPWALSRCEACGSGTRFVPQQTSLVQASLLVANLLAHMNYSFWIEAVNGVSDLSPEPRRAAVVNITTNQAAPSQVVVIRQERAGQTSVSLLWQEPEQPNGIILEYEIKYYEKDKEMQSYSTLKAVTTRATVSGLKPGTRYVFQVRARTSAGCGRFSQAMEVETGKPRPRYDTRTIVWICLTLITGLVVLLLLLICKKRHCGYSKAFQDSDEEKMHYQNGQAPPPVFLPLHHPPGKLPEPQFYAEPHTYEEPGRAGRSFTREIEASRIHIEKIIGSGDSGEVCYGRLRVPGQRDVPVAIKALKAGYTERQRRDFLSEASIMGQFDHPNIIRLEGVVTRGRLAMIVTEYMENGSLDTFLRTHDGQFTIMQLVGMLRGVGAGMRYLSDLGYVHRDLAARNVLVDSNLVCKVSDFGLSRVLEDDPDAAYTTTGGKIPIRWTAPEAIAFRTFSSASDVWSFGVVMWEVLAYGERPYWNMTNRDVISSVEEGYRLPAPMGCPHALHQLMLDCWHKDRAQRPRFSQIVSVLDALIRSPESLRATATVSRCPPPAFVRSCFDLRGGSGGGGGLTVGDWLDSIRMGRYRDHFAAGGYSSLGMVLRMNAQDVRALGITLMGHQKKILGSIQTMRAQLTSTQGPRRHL
Particulars: at 1 µM.

For test [7], the target named is T2, Ephrin type-A receptor 8 (Homo sapiens). Conditions: at 10 µM.
For test [8], the target named is T3, Ephrin type-B receptor 1 (Homo sapiens) (UniProt P54762).
T3 sequence (whole entry): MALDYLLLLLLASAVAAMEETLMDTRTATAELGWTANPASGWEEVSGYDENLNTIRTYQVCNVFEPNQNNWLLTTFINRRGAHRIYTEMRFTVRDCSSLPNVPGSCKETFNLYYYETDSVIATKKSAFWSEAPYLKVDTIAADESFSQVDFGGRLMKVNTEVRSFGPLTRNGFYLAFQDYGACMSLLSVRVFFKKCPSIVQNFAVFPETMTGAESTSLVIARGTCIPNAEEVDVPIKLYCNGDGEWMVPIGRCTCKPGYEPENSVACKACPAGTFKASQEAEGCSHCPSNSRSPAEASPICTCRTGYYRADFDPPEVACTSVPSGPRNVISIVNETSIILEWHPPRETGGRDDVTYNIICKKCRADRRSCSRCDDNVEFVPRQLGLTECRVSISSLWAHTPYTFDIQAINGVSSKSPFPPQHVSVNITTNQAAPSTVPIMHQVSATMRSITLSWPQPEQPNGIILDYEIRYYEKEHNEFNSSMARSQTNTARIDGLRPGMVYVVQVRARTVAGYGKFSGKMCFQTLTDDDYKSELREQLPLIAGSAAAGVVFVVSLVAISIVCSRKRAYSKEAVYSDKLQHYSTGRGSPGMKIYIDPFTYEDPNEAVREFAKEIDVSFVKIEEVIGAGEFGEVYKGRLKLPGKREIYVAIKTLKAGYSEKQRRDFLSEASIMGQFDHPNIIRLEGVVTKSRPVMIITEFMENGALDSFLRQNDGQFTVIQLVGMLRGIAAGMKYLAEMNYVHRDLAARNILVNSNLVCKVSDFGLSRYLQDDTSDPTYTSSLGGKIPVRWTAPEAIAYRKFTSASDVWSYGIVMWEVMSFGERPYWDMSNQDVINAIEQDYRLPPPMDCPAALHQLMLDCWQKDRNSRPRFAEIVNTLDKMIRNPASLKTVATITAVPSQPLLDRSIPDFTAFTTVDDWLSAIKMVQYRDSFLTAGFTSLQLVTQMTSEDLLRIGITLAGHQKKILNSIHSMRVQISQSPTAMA
Particulars: at 1 µM.

Test [9] addresses T3, Ephrin type-B receptor 1 (Homo sapiens). Particulars: at 10 µM.
Test [10] deals with T4, Ephrin type-B receptor 2 (Homo sapiens) (UniProt P29323).
T4 sequence (whole entry): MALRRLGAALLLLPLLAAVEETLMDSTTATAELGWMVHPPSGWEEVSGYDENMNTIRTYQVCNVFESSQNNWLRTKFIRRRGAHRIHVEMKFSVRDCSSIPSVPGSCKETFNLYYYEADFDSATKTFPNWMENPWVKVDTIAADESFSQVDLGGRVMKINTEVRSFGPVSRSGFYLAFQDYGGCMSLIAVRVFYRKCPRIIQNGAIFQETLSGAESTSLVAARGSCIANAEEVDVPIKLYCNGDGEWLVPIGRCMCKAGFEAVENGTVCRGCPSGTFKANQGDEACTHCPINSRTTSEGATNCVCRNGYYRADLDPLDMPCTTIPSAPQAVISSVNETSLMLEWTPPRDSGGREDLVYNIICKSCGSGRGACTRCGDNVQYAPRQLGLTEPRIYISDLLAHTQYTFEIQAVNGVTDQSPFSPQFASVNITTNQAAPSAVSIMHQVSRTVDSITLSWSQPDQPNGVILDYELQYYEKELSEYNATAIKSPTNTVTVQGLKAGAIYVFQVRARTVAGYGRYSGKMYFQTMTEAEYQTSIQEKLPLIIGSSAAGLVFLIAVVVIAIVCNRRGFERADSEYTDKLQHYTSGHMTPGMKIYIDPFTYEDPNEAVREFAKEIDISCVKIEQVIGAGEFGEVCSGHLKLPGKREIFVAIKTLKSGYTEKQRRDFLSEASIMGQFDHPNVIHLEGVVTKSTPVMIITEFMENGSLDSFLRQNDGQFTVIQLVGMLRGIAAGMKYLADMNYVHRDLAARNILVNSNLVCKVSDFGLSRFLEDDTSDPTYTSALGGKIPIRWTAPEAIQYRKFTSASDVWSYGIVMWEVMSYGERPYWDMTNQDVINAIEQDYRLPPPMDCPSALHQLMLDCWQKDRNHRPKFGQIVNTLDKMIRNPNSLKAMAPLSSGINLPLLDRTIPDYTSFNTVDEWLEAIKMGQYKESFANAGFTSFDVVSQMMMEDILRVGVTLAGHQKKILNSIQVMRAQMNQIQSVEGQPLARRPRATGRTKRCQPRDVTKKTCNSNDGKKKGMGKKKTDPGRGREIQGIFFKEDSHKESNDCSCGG
Conditions: at 10 µM.

For test [11], the target named is T5, Ephrin type-B receptor 3 (Homo sapiens) (UniProt P54753).
T5 sequence (whole entry): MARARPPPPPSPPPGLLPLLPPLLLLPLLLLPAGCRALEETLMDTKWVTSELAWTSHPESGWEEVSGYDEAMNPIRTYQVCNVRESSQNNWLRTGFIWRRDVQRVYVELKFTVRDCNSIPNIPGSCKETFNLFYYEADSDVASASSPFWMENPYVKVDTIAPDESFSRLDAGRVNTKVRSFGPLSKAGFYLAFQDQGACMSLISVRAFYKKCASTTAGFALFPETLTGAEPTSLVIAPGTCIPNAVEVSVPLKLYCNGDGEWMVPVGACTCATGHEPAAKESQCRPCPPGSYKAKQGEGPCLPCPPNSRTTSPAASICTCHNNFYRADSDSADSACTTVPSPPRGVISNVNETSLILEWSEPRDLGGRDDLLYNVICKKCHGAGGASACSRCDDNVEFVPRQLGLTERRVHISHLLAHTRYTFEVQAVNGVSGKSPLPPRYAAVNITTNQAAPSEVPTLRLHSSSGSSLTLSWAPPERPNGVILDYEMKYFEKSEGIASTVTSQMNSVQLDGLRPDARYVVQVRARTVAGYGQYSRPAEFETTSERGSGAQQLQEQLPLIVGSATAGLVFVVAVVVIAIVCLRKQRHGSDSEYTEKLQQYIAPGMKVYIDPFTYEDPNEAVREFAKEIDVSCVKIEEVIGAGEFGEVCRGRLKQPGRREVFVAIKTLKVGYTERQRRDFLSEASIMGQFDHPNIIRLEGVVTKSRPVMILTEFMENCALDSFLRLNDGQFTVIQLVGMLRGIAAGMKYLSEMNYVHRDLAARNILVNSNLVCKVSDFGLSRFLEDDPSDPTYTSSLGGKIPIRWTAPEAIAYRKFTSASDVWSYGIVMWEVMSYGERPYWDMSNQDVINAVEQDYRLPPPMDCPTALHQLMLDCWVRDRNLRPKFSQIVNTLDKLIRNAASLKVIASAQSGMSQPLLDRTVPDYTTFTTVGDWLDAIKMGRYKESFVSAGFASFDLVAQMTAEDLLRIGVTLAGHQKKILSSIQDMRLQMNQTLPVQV
Particulars: at 1 µM.

The target in test [12] is T5, Ephrin type-B receptor 3 (Homo sapiens). Particulars: at 10 µM.
Test [13] concerns the target Receptor tyrosine-protein kinase erbB-4 (Homo sapiens) (UniProt Q15303). Particulars: at 1 µM.
Test [14] has the same target. Particulars: at 10 µM.

Chain of Ephrin type-A receptor 7 (Homo sapiens) (Q15375 28-998 limits assumed): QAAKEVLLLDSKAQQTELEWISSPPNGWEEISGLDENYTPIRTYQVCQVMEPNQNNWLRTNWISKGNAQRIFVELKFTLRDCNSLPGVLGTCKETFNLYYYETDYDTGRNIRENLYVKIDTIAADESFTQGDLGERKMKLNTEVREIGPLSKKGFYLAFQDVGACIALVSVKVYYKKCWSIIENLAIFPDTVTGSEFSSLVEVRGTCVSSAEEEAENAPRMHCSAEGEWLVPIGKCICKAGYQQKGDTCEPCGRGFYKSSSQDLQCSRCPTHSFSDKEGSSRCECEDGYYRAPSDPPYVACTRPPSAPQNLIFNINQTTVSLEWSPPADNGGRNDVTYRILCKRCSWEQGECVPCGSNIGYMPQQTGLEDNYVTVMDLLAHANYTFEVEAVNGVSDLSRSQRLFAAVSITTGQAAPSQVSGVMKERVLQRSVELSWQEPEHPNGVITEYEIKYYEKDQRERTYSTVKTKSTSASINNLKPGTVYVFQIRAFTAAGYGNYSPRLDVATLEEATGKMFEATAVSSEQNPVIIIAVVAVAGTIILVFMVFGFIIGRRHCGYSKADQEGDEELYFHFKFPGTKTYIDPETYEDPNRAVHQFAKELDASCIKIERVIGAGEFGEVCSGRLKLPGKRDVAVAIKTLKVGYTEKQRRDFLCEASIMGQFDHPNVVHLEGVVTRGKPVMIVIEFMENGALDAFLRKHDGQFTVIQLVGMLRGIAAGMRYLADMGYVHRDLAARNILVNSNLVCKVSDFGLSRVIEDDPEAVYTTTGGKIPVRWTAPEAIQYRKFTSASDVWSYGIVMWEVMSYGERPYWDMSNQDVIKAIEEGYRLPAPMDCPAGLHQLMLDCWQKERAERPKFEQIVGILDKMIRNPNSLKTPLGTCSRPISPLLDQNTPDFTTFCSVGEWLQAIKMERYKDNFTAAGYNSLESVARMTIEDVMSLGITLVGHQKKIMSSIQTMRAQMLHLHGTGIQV
Chain of Receptor tyrosine-protein kinase erbB-4 (Homo sapiens) (Q15303 whole entry): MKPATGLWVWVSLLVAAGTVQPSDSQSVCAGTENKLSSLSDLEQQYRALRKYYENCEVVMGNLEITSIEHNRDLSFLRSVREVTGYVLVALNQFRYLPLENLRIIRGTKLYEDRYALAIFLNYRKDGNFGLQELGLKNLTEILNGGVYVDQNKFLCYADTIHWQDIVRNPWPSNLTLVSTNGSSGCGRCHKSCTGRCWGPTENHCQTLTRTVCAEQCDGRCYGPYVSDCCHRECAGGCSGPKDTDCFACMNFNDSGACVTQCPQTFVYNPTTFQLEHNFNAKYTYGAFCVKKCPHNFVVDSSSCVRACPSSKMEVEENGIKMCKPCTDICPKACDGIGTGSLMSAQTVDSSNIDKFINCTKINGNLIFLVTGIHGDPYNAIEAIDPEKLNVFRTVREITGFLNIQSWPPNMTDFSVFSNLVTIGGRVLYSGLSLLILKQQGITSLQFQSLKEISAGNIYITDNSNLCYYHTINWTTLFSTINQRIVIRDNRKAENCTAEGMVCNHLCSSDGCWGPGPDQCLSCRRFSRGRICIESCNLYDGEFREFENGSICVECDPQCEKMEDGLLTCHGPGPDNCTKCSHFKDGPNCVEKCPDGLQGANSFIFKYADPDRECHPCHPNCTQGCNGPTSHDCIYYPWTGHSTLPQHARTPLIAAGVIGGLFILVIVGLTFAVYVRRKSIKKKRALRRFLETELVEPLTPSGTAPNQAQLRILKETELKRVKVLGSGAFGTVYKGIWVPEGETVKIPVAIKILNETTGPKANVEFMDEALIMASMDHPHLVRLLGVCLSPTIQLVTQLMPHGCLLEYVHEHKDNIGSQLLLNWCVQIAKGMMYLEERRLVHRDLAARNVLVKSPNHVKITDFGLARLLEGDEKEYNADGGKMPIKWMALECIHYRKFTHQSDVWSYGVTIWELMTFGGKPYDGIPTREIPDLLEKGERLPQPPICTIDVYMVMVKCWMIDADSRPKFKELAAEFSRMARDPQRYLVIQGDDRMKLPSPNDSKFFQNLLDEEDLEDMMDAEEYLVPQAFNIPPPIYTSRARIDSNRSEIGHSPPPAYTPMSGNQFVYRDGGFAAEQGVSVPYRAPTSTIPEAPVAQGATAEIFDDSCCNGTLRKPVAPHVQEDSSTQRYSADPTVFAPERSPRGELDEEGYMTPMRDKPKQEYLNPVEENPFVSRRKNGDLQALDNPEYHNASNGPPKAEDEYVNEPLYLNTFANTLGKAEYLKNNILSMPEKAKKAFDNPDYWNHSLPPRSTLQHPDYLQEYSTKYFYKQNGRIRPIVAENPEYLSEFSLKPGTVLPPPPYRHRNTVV

The term residual activity denotes the signal under treatment as a percentage of the control signal. As for `CC(=O)c1ccc(N2CCOCC2)cc1O`, the residual activity is 94% in test [1]; 104% in test [2]; 101% in test [3]; 101% in [4]; 90% in [5]; 100% in test [6]. For the same molecule, the residual activity in test [7] is 93%; in test [8] it was 93%; in test [9], 101%; in test [10], 106%; in [11] it was 105% (inactive); in [12], 107%. For the same molecule, the results for the residual activity in test [13] and in [14] were 93% and 107%, respectively.
Turning to `Cc1cccc(-c2[nH]c(C(C)(C)C)nc2-c2ccc3c(c2)OCO3)n1`, the residual activity in test [1] is 96%; in test [4], 98%; in test [5], 94%; in test [6] it was 99%; in [7], 105%; in [13] it was 94%. Besides, the residual activity in test [14] amounted to 86%.
